For nine compounds, composite z-score, composite Z-score and z-score results are on record in PubChem BioAssay.

In one assay the target is Albumin (Bos taurus) (UniProt P02769). Nature of the assay: compounds binding labelled BSA control protein – biochemical, small-molecule microarray, Alexa647 label, 635/667 nm fluorescence, artefact control for SMM control protein annotation, profiling panel (AID 1118).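 Further: score merges 667 nm emission intensity and signal-to-noise per printed compound spot.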 The note with it: BSA-A647 binding, fluorescence 635 nm, higher = more signal.
Assay [1] in a line: probe aXIP binding to arrayed compounds – biochemical, NeuroSMM set, 635/667 nm fluorescence, primary screen (AID 1119).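 Further: probe is the protein aXip251-270 applied at 1 µg/mL to compound-printed slides; binding of probe to printed compounds measured as 667 nm fluorescence plus signal to noise.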 The following applies: small-molecule microarray, higher = more signal, called active from +8 up or from −8 down.
Assay [2] in a line: probe aNOTCH3 binding on compound microarray – biochemical, small-molecule microarray, 635/667 nm fluorescence, primary screen (AID 1120).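 Further: probe is a biotin-tagged antibody raised against NOTCH3 rather than NOTCH3 protein; score merges spot fluorescence near 667 nm with spot signal to noise.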 The following applies: higher = more signal.
Assay [3] can be described thus: probe aNOTCH2 binding on compound microarray – biochemical, small-molecule microarray, 635/667 nm fluorescence, primary screen (AID 1121).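 Further: score merges feature fluorescence read at 667 nm with its signal to noise.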 The following applies: higher = more signal.
Assay [4] has as its target Carbonic anhydrase 2 (Homo sapiens) (UniProt P00918). Description: compounds binding carbonic anhydrase 2 – biochemical, small-molecule microarray, Alexa647-labelled CAII, profiling panel (AID 1122). The note with it: CAII-A647 binding fluorescence, higher = more signal.
Assay [5] is described as follows: COS7 lysate on small-molecule microarray, probe aHis, 635 nm (AID 1123).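 Further: z-score combines 667nm fluorescence intensity with signal-to-noise per printed compound spot.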 The following applies: COS7 cell lysate, fluorescence, higher = more signal.
Assay [6] is described as follows: probe aLAP1 signal on lysate-treated microarray – cell lysate, small-molecule microarray, COS7 lysate, primary screen (AID 1124).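 Further: lysate comes from COS7 cells expressing LAP1 and is applied at 0.3 µg/mL; score merges spot fluorescence near 667 nm with signal-to-noise over triplicate slides.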 The note with it: probe aLAP1, fluorescence, higher = more signal.
In the next assay the test system is Sam68 (KHDRBS1). Description: compounds binding KHDRBS1 protein – biochemical, small-molecule microarray, 635 nm fluorescence, primary screen (AID 1125).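 Further: score merges 667 nm channel intensity with signal to noise over triplicate slides.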 The following applies: higher = more signal.
Assay [7] concerns Chordin-like protein 2 (CHRDL2). Description: compounds binding chordin-like 2 – biochemical, small-molecule microarray, 635 nm fluorescence, primary screen (AID 1126).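 Further: printed compound slides probed with Chrdl2 protein at 4 µg/mL for 1 h at 4 C; score merges 667 nm emission intensity with signal to noise over three replicate slides.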 The note with it: fluorescence 635 nm, higher = more signal.
The target in assay [8] is Concanavalin-A (Canavalia ensiformis) (UniProt P02866). Description: compounds binding concanavalin A lectin – biochemical, small-molecule microarray, Alexa647 label, 635 nm, artefact control for SMM control protein annotation, primary screen (AID 1127).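 Further: z combines 667 nm emission intensity with signal-to-noise across three replicate slides.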 The following applies: ConA-A647 binding fluorescence, higher = more signal.
A short description of assay [9]: compounds binding Alexa647 anti-His antibody – biochemical, small-molecule microarray, 635 nm fluorescence, artefact control for SMM control protein annotation, primary screen (AID 1128).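 Further: score merges feature fluorescence with signal-to-noise for each printed compound spot.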 The following applies: higher = more signal.
For assay [10], the system named is Human papillomavirus type 1a E7 protein (residues 1-88). Description: HPV1a E7 small-molecule binders, primary screen, biochemical, small-molecule microarray, residues 1-88, 635 nm (AID 1129). The note with it: small-molecule microarray binding, fluorescence 635 nm; higher = more signal.
In assay [11] the target is Focal adhesion kinase 1 (Homo sapiens) (UniProt Q05397). Nature of the assay: PTK2 protein binding on printed compound slides – biochemical, small-molecule microarray, 635/667 nm fluorescence, BSA, DTT, primary screen (AID 1130).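 Further: composite of spot emission at 667 nm and signal to noise over triplicate slides.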 The following applies: 635 nm fluorescence, higher = more signal.
Assay [12] has as its system Fibrinogen (Alexa647-labelled). Description: Alexa647-fibrinogen binding to printed small molecules – biochemical, small-molecule microarray, 635/667 nm fluorescence, artefact control for SMM control-protein annotation, profiling panel (AID 1131).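 Further: z-score merges 667 nm fluorescence with per-spot signal-to-noise over triplicate slides.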 The following applies: fibrinogen-A647 binding fluorescence, higher = more signal.
Assay [13] addresses Follistatin (Homo sapiens) (UniProt P19883). Nature of the assay: FST protein binding to printed compounds – biochemical, small-molecule microarray, 635/667 nm fluorescence, primary screen (AID 1132). The following applies: 635 nm fluorescence, higher = more signal.
Assay [14] has as its target Fibroblast growth factor 2 (Homo sapiens) (UniProt P09038). Nature of the assay: basic fibroblast growth factor binding to printed compounds – biochemical, small-molecule microarray, 635/667 nm fluorescence, primary screen (AID 1133). The note with it: FGF2, fluorescence 635/667, higher = more signal.
The nature of assay [15]: JC-1 mitochondrial potential readout, lung cancer cells – cell-based, A549, JC-1 fluorescence, basal, 24 h, 100 nL, profiling panel (AID 1138).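 Further: A549 lung adenocarcinoma cells under basal conditions with no added stimulus; test concentration not given here.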 The note with it: higher = more signal.
The subject of the next assay is Lefty1. Nature of the assay: Lefty1 protein binding to printed compounds – biochemical, small-molecule microarray, 635/667 nm fluorescence, primary screen (AID 1139). The following applies: fluorescence 635/667, higher = more signal.
Assay [16] has as its system wheat germ agglutinin (Triticum aestivum), Alexa647-labelled. Description: Alexa647-WGA lectin binding to printed small molecules – biochemical, small-molecule microarray, 635/667 nm fluorescence, artefact control for SMM control-protein annotation, profiling panel (AID 1140).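 Further: score merges 667 nm feature emission with signal to noise over triplicate slides.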 The following applies: WGA-A647 binding, 635 nm fluorescence, higher = more signal.
Assay [17] addresses Luciferin 4-monooxygenase (Photinus pyralis) (UniProt P08659). Description: inhibition of purified Photinus pyralis luciferase – biochemical, luminescence, purified enzyme, 2006 set, primary screen (AID 1141).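 Further: cell-free assay with purified firefly luciferase at 100 ng per well in PBS; test concentration not given here.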 The note with it: purified firefly luciferase, SteadyGlo luminescence, 30 min; higher = more signal, called active from +8 up or from −8 down.

Active and inactive are the calls of the source.

Sequence of Concanavalin-A (Canavalia ensiformis) (P02866 whole entry, looked up): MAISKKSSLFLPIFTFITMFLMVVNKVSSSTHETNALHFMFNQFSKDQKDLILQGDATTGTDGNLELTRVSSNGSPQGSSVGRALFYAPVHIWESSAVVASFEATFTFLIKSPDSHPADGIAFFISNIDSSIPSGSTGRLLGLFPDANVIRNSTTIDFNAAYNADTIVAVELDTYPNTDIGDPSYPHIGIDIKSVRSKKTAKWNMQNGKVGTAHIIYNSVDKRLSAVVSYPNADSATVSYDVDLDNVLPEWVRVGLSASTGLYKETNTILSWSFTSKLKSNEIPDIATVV
Sequence of Follistatin (Homo sapiens) (P19883 whole entry, looked up): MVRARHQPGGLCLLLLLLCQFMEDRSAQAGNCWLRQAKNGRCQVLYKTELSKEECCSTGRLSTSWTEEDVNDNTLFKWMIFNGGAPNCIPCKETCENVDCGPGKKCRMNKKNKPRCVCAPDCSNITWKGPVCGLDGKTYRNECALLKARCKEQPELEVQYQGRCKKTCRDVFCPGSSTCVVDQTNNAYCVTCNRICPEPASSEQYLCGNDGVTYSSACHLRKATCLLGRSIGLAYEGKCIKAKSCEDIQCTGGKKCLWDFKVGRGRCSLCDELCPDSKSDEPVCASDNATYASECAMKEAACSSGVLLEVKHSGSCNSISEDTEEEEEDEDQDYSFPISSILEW
Sequence of Albumin (Bos taurus) (P02769 whole entry, looked up): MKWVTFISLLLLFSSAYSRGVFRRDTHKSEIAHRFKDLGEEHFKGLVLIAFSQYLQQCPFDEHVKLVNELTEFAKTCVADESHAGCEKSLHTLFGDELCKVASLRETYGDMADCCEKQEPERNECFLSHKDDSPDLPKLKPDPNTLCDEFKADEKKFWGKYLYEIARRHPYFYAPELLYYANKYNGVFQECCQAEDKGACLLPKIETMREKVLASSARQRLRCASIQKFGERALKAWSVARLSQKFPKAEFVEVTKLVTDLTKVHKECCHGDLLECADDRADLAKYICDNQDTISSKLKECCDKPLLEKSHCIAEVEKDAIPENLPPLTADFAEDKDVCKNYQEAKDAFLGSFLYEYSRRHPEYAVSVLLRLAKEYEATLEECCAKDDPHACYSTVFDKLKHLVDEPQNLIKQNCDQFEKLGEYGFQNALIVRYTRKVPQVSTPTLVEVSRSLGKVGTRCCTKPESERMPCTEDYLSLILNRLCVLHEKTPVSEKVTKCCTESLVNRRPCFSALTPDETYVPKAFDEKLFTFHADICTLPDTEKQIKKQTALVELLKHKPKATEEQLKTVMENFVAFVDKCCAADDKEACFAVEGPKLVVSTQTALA
Sequence of Fibroblast growth factor 2 (Homo sapiens) (P09038 whole entry, looked up): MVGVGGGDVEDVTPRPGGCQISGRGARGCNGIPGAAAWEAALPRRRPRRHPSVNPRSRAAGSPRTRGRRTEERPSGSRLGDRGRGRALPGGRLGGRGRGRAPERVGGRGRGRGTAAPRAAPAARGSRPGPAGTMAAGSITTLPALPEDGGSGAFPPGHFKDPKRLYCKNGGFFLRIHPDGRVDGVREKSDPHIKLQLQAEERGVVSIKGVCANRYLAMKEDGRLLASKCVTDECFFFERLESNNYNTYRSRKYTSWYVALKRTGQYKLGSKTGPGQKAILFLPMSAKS
Sequence of Luciferin 4-monooxygenase (Photinus pyralis) (P08659 whole entry, looked up): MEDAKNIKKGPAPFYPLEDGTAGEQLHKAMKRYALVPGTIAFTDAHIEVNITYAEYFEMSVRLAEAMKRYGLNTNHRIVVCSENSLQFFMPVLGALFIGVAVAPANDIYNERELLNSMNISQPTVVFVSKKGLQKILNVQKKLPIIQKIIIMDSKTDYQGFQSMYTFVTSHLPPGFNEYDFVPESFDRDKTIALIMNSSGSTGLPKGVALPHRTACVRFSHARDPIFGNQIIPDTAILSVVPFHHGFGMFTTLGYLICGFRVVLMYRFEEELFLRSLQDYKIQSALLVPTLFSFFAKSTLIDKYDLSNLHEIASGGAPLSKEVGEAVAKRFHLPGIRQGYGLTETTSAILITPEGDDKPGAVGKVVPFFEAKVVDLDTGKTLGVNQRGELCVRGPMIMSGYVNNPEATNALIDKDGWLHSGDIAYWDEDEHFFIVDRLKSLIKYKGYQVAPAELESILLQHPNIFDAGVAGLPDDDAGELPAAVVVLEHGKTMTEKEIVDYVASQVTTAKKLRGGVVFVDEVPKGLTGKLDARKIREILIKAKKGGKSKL
Sequence of Focal adhesion kinase 1 (Homo sapiens) (Q05397 whole entry, looked up): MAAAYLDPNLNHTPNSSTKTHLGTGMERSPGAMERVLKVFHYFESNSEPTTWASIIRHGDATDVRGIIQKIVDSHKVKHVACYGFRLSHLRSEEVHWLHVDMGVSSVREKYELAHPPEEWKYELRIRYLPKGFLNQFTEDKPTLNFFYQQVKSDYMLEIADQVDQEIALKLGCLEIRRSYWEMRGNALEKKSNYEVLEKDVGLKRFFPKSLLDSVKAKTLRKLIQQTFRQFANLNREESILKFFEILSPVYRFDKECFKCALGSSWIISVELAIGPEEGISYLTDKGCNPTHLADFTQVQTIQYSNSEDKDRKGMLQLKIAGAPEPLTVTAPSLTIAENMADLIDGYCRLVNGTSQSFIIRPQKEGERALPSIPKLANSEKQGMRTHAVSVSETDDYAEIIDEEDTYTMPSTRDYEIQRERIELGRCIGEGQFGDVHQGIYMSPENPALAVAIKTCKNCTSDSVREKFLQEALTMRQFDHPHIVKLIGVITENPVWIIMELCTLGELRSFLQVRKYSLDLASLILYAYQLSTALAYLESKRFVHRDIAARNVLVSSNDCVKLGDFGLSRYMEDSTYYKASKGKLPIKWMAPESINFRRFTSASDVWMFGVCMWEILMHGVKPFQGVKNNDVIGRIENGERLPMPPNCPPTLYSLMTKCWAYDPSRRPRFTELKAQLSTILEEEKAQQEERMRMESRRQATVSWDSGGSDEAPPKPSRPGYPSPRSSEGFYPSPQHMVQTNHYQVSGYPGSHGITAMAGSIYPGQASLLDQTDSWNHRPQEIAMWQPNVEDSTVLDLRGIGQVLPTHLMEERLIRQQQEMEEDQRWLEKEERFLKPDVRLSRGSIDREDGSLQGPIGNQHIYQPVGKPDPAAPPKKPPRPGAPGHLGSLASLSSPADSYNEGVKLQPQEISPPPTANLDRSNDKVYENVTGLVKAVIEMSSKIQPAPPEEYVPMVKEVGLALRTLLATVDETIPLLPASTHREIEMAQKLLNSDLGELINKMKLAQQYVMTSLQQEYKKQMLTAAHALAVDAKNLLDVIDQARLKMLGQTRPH

`COC(=O)[C@@]1(Cc2ccc(F)cc2)[C@H]2c3cc(C(=O)N(C)C)n(Cc4ccc(Cl)c(C(F)(F)F)c4)c3C[C@H]2CN1C(=O)c1ccccc1`: the composite z-score with Albumin (Bos taurus) is 1.03; in [2], 0.405; in [3], 0.266; in assay [4], 0.77; in [5], 3.26; in [6], 1.05. The composite z-score in the assay on Sam68 (KHDRBS1) was 1.31; in [7] it was -0.899; in [8], 1.15; in [9] it was 2.56; in assay [10] it was 1.22; in assay [11], 1.14. For the same compound, the composite z-score was 1.01 in [12]; 0.909 in assay [13]; -0.542 in [14]; -0.764 in the assay on Lefty1; 1.4 in [16]. Also, the composite Z-score in [1] is 0.623 (inactive). Moreover, the figures for the z-score in [15] and in [17] were 1.98 and 1.04 (inactive), respectively.
As for `CC(C)C[C@@H]1NC(=O)[C@H](C(C)C)NC(=O)[C@@]23C(=O)N[C@@H](Cc4ccccc4)C2[C@H](C)[C@@]2(C)O[C@H]2C3/C=C/CC/C=C/CNC1=O` (stereo not given in full), the composite z-score with Albumin (Bos taurus) is 0.371; in assay [2], 0.0694; in assay [3] it was -0.126; in assay [4] it was 0.532; in assay [5], 1.28; in assay [6], -0.0375. The composite z-score with Sam68 (KHDRBS1) was 1.29; in [7], 0.806; in assay [8], 0.271; in assay [9], 0.65; in assay [10], 0.466; in assay [11] it was 0.262. The composite z-score in assay [12] is 0.972; in assay [13], 1.29; in [14], 1.53; in the assay with Lefty1, 1.15; in assay [16] it was 0.229. In addition, in [1], the composite Z-score is 0.131 (inactive). Further, the figures for the z-score in assay [15] and in [17] were 0.276 and -0.219 (inactive), respectively.
As for `O=C(c1ccccc1)N1Cc2ccccc2C[C@@]2(COC(c3ccc(OCCCO)cc3)=N2)C1=O`, the composite z-score with Albumin (Bos taurus) is 0.833; in [2], -0.0647; in [3], -0.0304; in assay [4] it was 0.288; in [5], 2.66; in assay [6] it was 0.549. The composite z-score worked out at 1.29 with Sam68 (KHDRBS1); 0.271 in [7]; 1.11 in assay [8]; 2.32 in [9]; 1.23 in assay [10]; 0.242 in assay [11]. The composite z-score in assay [12] came out at 0.905; in assay [13], 1.34; in assay [14], 1.45; in the assay with Lefty1, 0.663; in assay [16], 0.71. For the same compound, in assay [1], the composite Z-score was -0.305 (inactive). The z-score is 0.604 in assay [15] and -1.31 (inactive) in assay [17].
In the case of `Cc1ccccc1C(O)C1C=CC2C(=O)N(c3ccccc3)C(=O)C2N1Nc1ccc(C(C)C)cc1` (stereo not given), the composite z-score with Albumin (Bos taurus) was 0.868; in [2], 0.344; in assay [3], -0.0983; in assay [4], 0.304; in [5], 2.1; in assay [6], 0.68. Also, the composite z-score with Sam68 (KHDRBS1) was 1.15; in [7], -0.219; in assay [8], 1.15; in assay [9] it was 0.0147; in [10] it was 1.14; in assay [11] it was 0.655. Further, the composite z-score was 0.997 in assay [12]; 1.02 in assay [13]; -0.144 in assay [14]; 0.383 in the assay with Lefty1; 0.882 in assay [16]. In addition, the composite Z-score in assay [1] is 0.403 (inactive). In addition, the z-score is -0.504 in [15] and -0.263 (inactive) in assay [17].
Consider `CCCCCN1CC=CC23O[C@@H]4C=CCCOC(=O)C4[C@H]2C(=O)N(CCCCCO)[C@@H]3C1=O` (stereo not given in full), for which the composite z-score was 0.337 in the assay with Albumin (Bos taurus); -0.213 in assay [2]; -0.142 in assay [3]; 0.846 in [4]; 0.718 in assay [5]; 0.57 in [6]. Besides, the composite z-score in the assay on Sam68 (KHDRBS1) is -1.22; in assay [7], -0.17; in [8], -0.406; in [9] it was 0.587; in assay [10], 0.0287; in [11] it was -0.383. In addition, the composite z-score in assay [12] was 0.302; in assay [13], -1.03; in assay [14], -0.347; in the assay on Lefty1 it was -0.582; in assay [16] it was 0.796. In addition, in [1], the composite Z-score is 0.0269 (inactive). The z-score is 1.4 in assay [15] and 0.0192 (inactive) in assay [17].
Take `CC1CC/C=C\[C@H]2OC34C=CCN(Cc5ccccc5)C(=O)[C@H]3N(CCCO)C(=O)[C@@H]4C2C(=O)O1` (stereo not given in full): the composite z-score in the assay with Albumin (Bos taurus) is -0.0908; in [2], -0.437; in assay [3] it was -0.155; in assay [4], 0.861; in assay [5] it was -0.0465; in assay [6], 1.25. Moreover, the composite z-score in the assay on Sam68 (KHDRBS1) was -0.649; in assay [7] it was -0.933; in [8], -0.841; in assay [9] it was 0.522; in assay [10], -0.67; in assay [11] it was -0.364. For the same compound, the composite z-score in [12] was 0.623; in [13], -0.838; in assay [14], -0.536; in the assay with Lefty1, -0.215; in assay [16], -0.176. Besides, the composite Z-score in assay [1] was -0.422 (inactive). Further, the z-score in assay [15] is -0.178; in assay [17], -0.483 (inactive).
With `COc1ccc(CCNC(=O)[C@@H]2c3ccccc3C(=O)N(Cc3ccccc3Cl)[C@H]2c2ccc(CO)cc2)cc1`, the composite z-score in the assay with Albumin (Bos taurus) is 0.0645; in [2], -0.0647; in [3] it was -0.0712; in [4], 0.363; in [5], 1.47; in assay [6] it was 0.0463. The composite z-score in the assay on Sam68 (KHDRBS1) was 0.579; in assay [7], -0.014; in assay [8], 0.207; in assay [9] it was 0.218; in [10], 1.14; in [11] it was 0.224. The composite z-score is 0.435 in assay [12]; 0.495 in assay [13]; 0.187 in assay [14]; -0.0833 in the assay with Lefty1; 0.261 in [16]. The composite Z-score in assay [1] is -0.145 (inactive). In addition, the z-score in assay [15] is 2.4; in [17], -0.745 (inactive).
As to `COC(=O)[C@@]1(Cc2ccc(OC)cc2)[C@H]2c3cc(C(=O)N(C)C)n(Cc4ccccn4)c3C[C@H]2CN1C(=O)c1ccccc1`, the composite z-score with Albumin (Bos taurus) is 0.972; in assay [2], 0.0674; in assay [3], 0.293; in [4], 0.89; in assay [5], 3.14; in assay [6], 1.03. The composite z-score in the assay with Sam68 (KHDRBS1) was -0.0453; in assay [7], -0.855; in assay [8], -0.0204; in [9], 1.57; in [10], 0.451; in [11], 1.44. Besides, the composite z-score in assay [12] is 0.547; in [13], -0.363; in [14], -0.567; with Lefty1, -0.805; in assay [16], 1.35. The composite Z-score in assay [1] was 0.655 (inactive). The z-score in assay [15] was 0.332; in assay [17], 1.6 (inactive).
Take `CCCC[C@@H]1C[C@H]1[C@@H](NC(=O)c1cccs1)c1ccc(-c2ccccc2)cc1`: the composite z-score was 0.1 with Albumin (Bos taurus); 0.206 in [2]; -0.14 in assay [3]; 0.254 in assay [4]; 0.874 in [5]; -0.202 in [6]. In addition, the composite z-score in the assay with Sam68 (KHDRBS1) worked out at 0.393; in [7], 0.0355; in [8] it was 0.432; in assay [9], 0.433; in assay [10] it was 0.852; in assay [11], 0.0412. The composite z-score in assay [12] was 0.149; in assay [13], 0.552; in assay [14], -0.292; in the assay with Lefty1, 0.361; in assay [16], 0.849. The composite Z-score in [1] was -0.252 (inactive). Moreover, the z-score is 0.319 in assay [15] and 1.65 (inactive) in [17].
